# Assay results taken from the supplement of paper PMC11417369.
# In all, about 25,000 sequences were measured (“ln(normalized median fluorescence intensity)”: median about 9.7, highest 2% from about 11 on). The sample holds the highest values, similar sequences and a random draw of the others, so the mix is not that of the screen.
# Test system: PfAP2-HC AP2 domain (GST-tagged)
# Experiment: gcPBM binding intensity (ln(normalized median fluorescence intensity)); higher = stronger DNA binding
# Outline: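 Each value is the highest Masliner-normalised natural-log median intensity across replicate spots of either orientation of a probe. The probes were primer-extended double-stranded 36-bp intergenic genomic sequences on an Agilent 4 × 180k array, alongside negative controls, exposed for 1 h to GST-tagged P. falciparum DNA-binding domains expressed in E. coli. Bound protein was picked up with Alexa488 anti-GST antibody and scanned at 488 nm.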
row,Sequence,gcPBM binding intensity (ln)
1,TATACATACATACATACACACACACCGATATATATA [CACACA_site7896],10.2
2,TGTACGTTTTTTAACACACACACAAAAAAAAAAAAA [CACACA_site6006],9.84
3,CAAAAAAAATTATACACACACACACCGATATATATA [CACACA_site4719],11.1
4,TATTTATTGTGATACTTATATTACTTAATGATTAAA [CACACA_negctrl_site676],9.41
5,AAAATATATACACAAACATGCATATAATAAATAAAT [TGCATGCA_site711],9.99
6,TTTTTTTAAAACAAAAAAAAAAAAAAAAAAAAAAAA [TGCATGCA_negctrl_site418],8.22
7,TAAATACAGAAACACACACACAAATATATACATACA [CACACA_site2880],10.5
8,TAGAAGCATTGACACACACACATACATACACATACA [CACACA_site6802],11.2
9,TATACACGCGGACACACACACACACGCAAAAAAAAA [CACACA_site6377],10.5
10,ATTTTATGATATATTTGTACTTAACATTTGGATATA [XGTACX_site5888],9.6
11,ATATTTTTTTATAAATGTACAAAAATAATATTGCAT [XGTACX_site7399],9.48
12,ATAGACAGCGCACAAACACACAAACACAGACCCCCA [CACACA_site4409],10.2
13,TGAATATTTCTATATACACACATATATATATATATA [CACACA_site3451],9.74
14,TTTTTGTTACCTATTGTGCACTTCATATAAATTAAA,9.74
15,TACATACATACATACACACACACATATATATACATA [CACACA_site853],11
16,AAGGAAATATAATATACACACATAAGTGTACTTCTA [CACACA_site6079],9.81
17,TAAAGGCAAACAAACACACACACATATATACCTATA [CACACA_site7078],10.6
18,AAAAAAAAAAAAAAAACACACATATATCTATAATAT [CACACA_site6665],9.84
19,AAAACATACATATATACACACATATATATATATATA [CACACA_site1852],10.3
20,ACATAATTAACAAATACACACACACCCACCCACAAA [CACACA_site8069],10.7
21,AGAGATATAAGAAAAGCACACACACCCAAAAAAAAA [CACACA_site8917],10.5
22,TAGAAAAAATAAAATAGTACACATCCAAAAAAAAAA [XGTACX_site7829],9.71
23,ATAAAAATGGTGTTAACACACACATATATATATATA [CACACA_site8089],9.83
24,TTAAAAAATCACAACACACACACACGCAAAAAAAAA [CACACA_site6793],10.8
25,ATAAAGAAAAATAGAAGTACATATATGCATGTTAAT [XGTACX_site4480],9.86
26,AAAAAAAAAAAACACACACACACACCCATATATAAA [CACACA_site1170],11.1

row,Sequence,gcPBM binding intensity (ln)
1,GGATATTCATTAACCACACACACAAAAAAAATAAAA [CACACA_site3800],11.2
2,CGCACTAAAAAACACACACACACACCCATATATATA [CACACA_site4152],11
3,TAAACACCCATACATACACACATACATACACCCATA [CACACA_site5125],10
4,TAAATATATATATGGTGTACCATTTTGGGTTAATAT [XGTACX_site2706],9.54
5,TTATTTTTATTATTTTGTATATATATTTATAGAAAA [XGTACX_negctrl_site465],9.28
6,GTATGAAATTATAATAGTACATATAAATAAAAAAAA [XGTACX_site8955],9.85
7,ATACCTATTTGATGAGTGCATTATCCAATATATGTA,9.59
8,TAGATACATAAAAGTGGTACATATATATATATATAT [XGTACX_site6263],9.85
9,CATCATATAAATTCAAGTACAAGAAAAAGTAATATA [XGTACX_site2383],9.64
10,TTTTAAGAAAAAAAATGTACACATGAAAATAGTGAA [XGTACX_site5898],9.5
11,AAAAAATTAAAAATACGTACATATATACATATATAT [XGTACX_site4621],9.71
12,AGTATACATATATATACACACACACCGATATATATA [CACACA_site8357],10.4
13,TTTTATAAATATTATACATGCATAATGATAAAAAAA [TGCATGCA_site927],9.55
14,TTATGTTGTAAATACACACATACATATACATACACA [CACACA_site733],9.91
15,ATATAAATATAGTGTGCACACACATAATATATATAT [CACACA_site8713],10.4
16,AAAAAAAAAAAAAATACACACAAACACAAATTAAAT [CACACA_site5982],10.8
17,TATACATAGATATATACACACATATATTTATATACA [CACACA_site6328],9.92
18,AACATATAAAAATATGCACACACAGGAATACAAACA [CACACA_site8127],11.2
19,AATAGTACAAAAAAAAAAAAAAAAAAAAAAAAAAAA [CACACA_negctrl_site1376],8.9
20,ATATATATATTCCACACACACACAAAAAAAAAAAAA [CACACA_site3648],10.6
21,CACTAAAAGAAACACACACACACACCCATATATATA [CACACA_site4151],11
22,TGTTTTTTATTTAATTGTACGAATTAAAAAAAATAA [XGTACX_site3009],9.1
23,AACGAAGCATAAAATGTTATGTATATATATAAATAT [TGCATGCA_negctrl_site304],9.79
24,AGTATACACGAACACACACACACATATATAAATATA [CACACA_site6913],10.7
25,ATAAAAAAAAGACACACACACATATATATATATATA [CACACA_site3073],10.3
26,TGTATATTTGTTGTTACACACATATATTTTTTTTTT [CACACA_site128],9.86

row,Sequence,gcPBM binding intensity (ln)
1,ATTAAAATATAAGTCACACATATATATATATATATA [CACACA_site6145],9.51
2,TTGTTTTTTTTTTCTATAAGCATAAAAATGATATAA [XGTACX_negctrl_site356],9.27
3,ATAATTAACAAATACACACACACACCCCCACAAAAA [CACACA_site518],10.9
4,ATTCTCCATGTTTGATGTACTCATATGACGACGGAG [XGTACX_site4923],9.52
5,TACATATTTATATACACACACACACGGATATTTATA [CACACA_site7239],11
6,AAAAAAAAATTAAAAACACACATATAAATAAATATA [CACACA_site6845],9.8
7,TATATATATATAATTACACACAATGTTCTATATATA [CACACA_site3235],9.8
8,TATCATGGGTGTATTTCACACACGGATAATCATTTA [CACACA_site8211],9.83
9,TTACAAATATTATAAAGTACAAACCAGTAGATTTTG [XGTACX_site2272],9.63
10,AAAGGTGTATTTAATACACACGTGTCATTAAAATTG [CACACA_site4508],9.71
11,ATATATAGGTTCCCTTTTCTTTTTTTTTTTTTTTTT [CACACA_negctrl_site1159],9.39
12,AATCCTTACGGACACACACACACGAATAAATAAAAA [CACACA_site4422],11
13,CAATCATGGTTTTACACACACATGCATGTGAAAATT [CACACA_site4870],9.8
14,AATATGTACAGACATACACACATATTTATATTTATA [CACACA_site6694],9.88
15,ATATATTTATATATTACACACAATATTGTAGACATA [CACACA_site4669],9.74
16,TAATAAATAAATGACACACACACACGCAAAAAAAAA [CACACA_site7275],10.6
17,AGTATACATATATATACACACATATATATATATATA [CACACA_site300],9.8
18,ATATTATACATTTATACACACATAAAAAGACAAAAA [CACACA_site3565],9.92
19,TCCAAATGTTTGCGTTGTACTCTTTTTTTAAAACTA [XGTACX_site5148],9.73
20,AAAAAAAAAAAAAAAACACACACATATATATATATA [CACACA_site8571],9.9
21,ATTCATATGAAACACACACACACACCCATAAAAAAA [CACACA_site3246],10.5
22,TAAATTATAAATTGCACACATATTTTTATATTTATA [CACACA_site2976],9.77
23,TATATATCAATATACACACACACATATTTATTTATA [CACACA_site6858],10.4
24,CACCCACACCAACACACACACATATATAATATATAT [CACACA_site595],10.6
